Measurements taken from PubChem BioAssay (Tox21).
Several values for one entry are separate records, joined by “and”; a condition that tells them apart may be missing. Equal values may be shown once. Records with an inconclusive call do not appear. A call without a number means that no potency is given here. More than one record can exist for a structure, and the calls need not agree. Activity calls are given as the source filed them. Unless noted, calls follow the shape of the dose curve; as a rule, active = well fitted curve in the direction sought with a large enough effect in the repeat runs; inconclusive = weak or mixed curves; inactive = no such curve, though single readings can be large; an effect the other way counts as inactive or inconclusive.

Experiments:
[1] = qHTS assay to identify small molecule agonists of the estrogen receptor alpha (ER-alpha) signaling pathway in the presence of an antagonist - cell viability counter screen (AID 1259386);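 also: cells exposed to compounds for 22 h at 37 °C before the viability read; nearly all actives have a fitted effect of over 30% in size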; also: potency is read from the fitted curve at half-maximal effect
In short: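 Read-out: CellTiter-Fluor fluorescence after 1hr reagent incubation, measured in the same wells as the luciferase readout. VM7Luc4E2 cells were exposed to 15 compound concentrations with 10.0nM ICI-182,780 for 22hr at 37C.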

[2] = biological target: Progesterone receptor (Homo sapiens) (UniProt P06401); test: qHTS assay to identify small molecule antagonists of the progesterone receptor (PR) signaling pathway (AID 1346795; active = well fitted inhibition curve with a large enough effect in the signal ratio in the repeat runs, not every such curve was filed as active; the % refers to the signal ratio; also: potency is read from the fitted curve at half-maximal effect)
In short: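 Beta-lactamase reporter, HEK293T PR-UAS-bla line; 2% charcoal-stripped FBS; 6 hr pre-incubation, 37C/5% CO2. Compound + R5020 1 nM final, 16 hr. LiveBLAzer B/G FRET substrate, 2 hr RT; fluorescence intensity read.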

[3] = qHTS assay to identify small molecule antagonists of the progesterone receptor (PR) signaling pathway - cell viability counter screen (AID 1346798); also: nearly all actives have a fitted effect of over 50% in size; also: potency is read from the fitted curve at half-maximal effect
In short: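 Luminescence readout (CellTiter-Glo, 30 min, RT) of viability in PR-UAS-bla HEK293T cells exposed to compound and R5020 agonist for 16 hr at 37C, 5% CO2; run in the same wells as the beta-lactamase reporter read.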

[4] = qHTS assay to identify small molecule agonists of the progesterone receptor (PR) signaling pathway - cell viability counter screen (AID 1346799; calls by dose curve; also: nearly all actives have a fitted effect of over 45% in size; also: potency is read from the fitted curve at half-maximal effect)
In short: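 HEK293T PR-UAS-bla, 3,000 cells/well, 2% charcoal-stripped FBS; 6 h settle, compound 16 h at 37C/5% CO2; LiveBLAzer 2 h RT, then CellTiter-Glo 30 min RT, luminescence read.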

[5] = Human pregnane X receptor (PXR) small molecule agonists, qHTS cell viability counter screen (AID 1346977); also: nearly all actives have a fitted effect of over 50% in size; also: potency is read from the fitted curve at half-maximal effect
In short: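 Fluorescence read-out (CellTiter-Fluor) of viability in PXR-Luc HepG2 cells, multiplexed with the luciferase agonist read. Compounds in DMSO added after 5hr plating; 24hr total exposure at 37C, 5% CO2.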

[6] = Caspase-3/7 induction in HepG2 cells by small molecules, qHTS assay (AID 1346978); also: nearly all actives have a fitted effect of over 15% in size; also: potency is read from the fitted curve at half-maximal effect
In short: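 Caspase-3/7 induction was measured by Caspase-Glo 3/7 luminescence (30 min, room temperature) after a 17 hr compound exposure of wild-type HepG2 cells seeded at 2,000 per well and pre-incubated 5 hr.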

[7] = Caspase-3/7 induction in CHO-K1 cells by small molecules, qHTS cell viability counter screen (AID 1346979); also: nearly all actives have a fitted effect of over 35% in size; also: potency is read from the fitted curve at half-maximal effect
In short: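 CHO-K1 wt, 1,500 cells/well; 5hr pre-incubation 37C/5% CO2; compound pin transfer (DMSO); 16hr exposure; CellTiter-Fluor added, 1hr, fluorescence read.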

[8] = Caspase-3/7 induction in HepG2 cells by small molecules, qHTS cell viability counter screen (AID 1346981); also: nearly all actives have a fitted effect of over 30% in size; also: potency is read from the fitted curve at half-maximal effect
In short: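 Fluorescence read-out of live-cell protease activity (CellTiter-Fluor) after 1 hr with reagent. This was measured in the same wells as the caspase-3/7 luminescence, on HepG2 cells exposed to DMSO-dissolved compounds for 16 hr at 37 C.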

[9] = biological target: Cytochrome P450 2D6 (Homo sapiens) (UniProt P10635); test: Cytochrome P450 Family 2 Subfamily D Member 6 (CYP2D6) small molecule antagonists: luciferase reporter qHTS assay (AID 1671196); also: nearly all actives have a fitted effect of over 50% in size; also: potency is read from the fitted curve at half-maximal effect
In short: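 Luminogenic proluciferin substrate, CYP2D6 enzyme; 10 min RT preincubation with compound, NADPH regeneration system added, 1 h RT. Stop/detection reagent, 20 min RT, luminescence read (RLU). Signal proportional to CYP activity.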

[10] = biological target: Cytochrome P450 2C19 (Homo sapiens) (UniProt P33261); test: Cytochrome P450 Family 2 Subfamily C Member 19 (CYP2C19) small molecule antagonists: luciferase reporter qHTS assay (AID 1671197); also: nearly all actives have a fitted effect of over 65% in size; also: potency is read from the fitted curve at half-maximal effect
In short: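 Luminescent readout of CYP2C19 activity: luciferin product detected 20 min after adding detection reagent. Before that, compound and enzyme-substrate mix preincubated 10 min at room temperature; NADPH-regenerating system started a 1 h, 37C reaction. Ketoconazole as positive control.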

[11] = qHTS assay to identify small molecule antagonists of the TGF-beta/Smad signaling pathway - cell viability counter screen (AID 1346824); also: nearly all actives have a fitted effect of over 50% in size
In short: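 Cytotoxicity counter-screen run in the same wells as the beta-lactamase Smad reporter read: CellTiter-Glo luminescence after 30 min at room temperature. HEK 293T SBE-bla cells had 5 hr compound exposure at 37 C with TGF-beta1 (0.25 ng/mL stock).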

[12] = qHTS assay to identify small molecule agonists of the TGF-beta/Smad signaling pathway - cell viability counter screen (AID 1346829); also: top concentration of the series differs between compounds; nearly all actives have a fitted effect of over 45% in size
In short: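 Cytotoxicity counter screen: CellTiter-Glo luminescence (30 min, room temperature) measured in the SBE-bla HEK 293T reporter wells after 5 hr compound treatment at 37 C and the 2 hr substrate step.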

[13] = qHTS assay to identify small molecule agonists of the TGF-beta/Smad signaling pathway (AID 1346859; active = well fitted activation curve with a large enough effect in the signal ratio in the repeat runs, not every such curve was filed as active; the % refers to the signal ratio; also: series mostly up to about 77 µM)
In short: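 Read-out: fluorescence at 460 and 530 nm (405 nm excitation) after a 2 hr room-temperature incubation with beta-lactamase FRET substrate. SBE-bla HEK 293T cells had been treated with test compounds for 5 hr at 37 C.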

[14] = biological target: Thyrotropin-releasing hormone receptor (Homo sapiens) (UniProt P34981); test: qHTS assay to identify small molecule antagonists of the thyrotropin-releasing hormone receptor (TRHR) signaling pathway (AID 1346877; active = well fitted inhibition curve with a large enough effect in the repeat runs, not every such curve was filed as active; also: series mostly up to about 51 µM)
In short: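 HEK293/TRHR cells, 18 h, 37 °C; Ca2+ dye 2 h; cpd 5 min RT; TRH 1 nM final; fluorescence read 3 min, 1 s intervals; 15 concs, triplicate.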

[15] = biological target: Thyrotropin-releasing hormone receptor (Homo sapiens) (UniProt P34981); test: qHTS assay to identify small molecule agonists of the thyrotropin-releasing hormone receptor (TRHR) signaling pathway (AID 1346891; calls by dose curve;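 also: HEK293 cells expressing TRHR with calcium dye readout; series mostly up to about 58 µM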)
In short: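 HEK293/TRHR cells, 1500 per well, 18 h 37 °C; Ca dye 2 h 37 °C; pin-tool compound addition (agonist mode); kinetic fluorescence 3 min, 1 s reads; 15 concentrations, triplicate.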

[16] = Caspase-3/7 induction in CHO-K1 cells by small molecules, qHTS assay (AID 1346980); also: nearly all actives have a fitted effect of over 15% in size
In short: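 Luminescent Caspase-Glo 3/7 read (30min, room temperature) quantified apoptosis induction. Cells were wild-type CHO-K1, treated with compound for 17hr at 37 C and 5% CO2.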

[17] = biological target: Nuclear receptor subfamily 1 group I member 2 (Homo sapiens) (UniProt O75469); test: Human pregnane X receptor (PXR) small molecule agonists, qHTS assay (AID 1346982); also: nearly all actives have a fitted effect of over 35% in size; also: potency is read from the fitted curve at half-maximal effect
In short: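 HepG2 PXR-Luc reporter line, 5% charcoal-stripped FBS; 5 hr pre-incubation, compound (DMSO) 24 hr at 37 C/5% CO2; ONE-Glo 30 min RT; luminescence read-out.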

[18] = biological target: Nuclear receptor subfamily 1 group I member 2 (Rattus norvegicus) (UniProt Q9R1A7); test: Rat pregnane X receptor (rPXR) activation by small molecules, qHTS assay (AID 1346983); conditions: rPXR luciferase reporter cells, One-Glo luminescence, 24 h; stronger effect = higher value; also: nearly all actives have a fitted effect of over 20% in size
In short: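 Luminescent readout (One-Glo luciferase, 30 min room temperature) followed 24 hr compound treatment at 37 C of rPXR cells plated 2,000 per well and preincubated 5hr; qHTS format with compounds delivered in DMSO.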

[19] = biological target: Nuclear receptor subfamily 1 group I member 2 (Homo sapiens) (UniProt O75469); test: Human pregnane X receptor (PXR) activation by small molecules, qHTS assay (AID 1346985); also: nearly all actives have a fitted effect of over 40% in size
In short: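 DPX-2 cells (HepG2 co-transfected with a PXR response element and a CYP3A4-promoter luciferase construct) were seeded at 2,000 per well, rested 5 hr at 37C, then exposed to DMSO-dissolved compounds for 24 hr. Activation was read as luciferase luminescence.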

[20] = biological target: Progesterone receptor (Homo sapiens) (UniProt P06401); test: qHTS assay to identify small molecule agonists of the progesterone receptor (PR) signaling pathway (AID 1346784; calls by dose curve; also: nearly all actives have a fitted effect of over 30% in size)
In short: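 HEK 293T PR-UAS-bla reporter cells, 2% charcoal-stripped FBS; 6 hr settle at 37C/5% CO2, compound (DMSO) 16 hr, LiveBLAzer B/G FRET substrate 2 hr RT, fluorescence intensity read.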

Cytochrome P450 2D6 (Homo sapiens), sequence (P10635 whole entry, looked up): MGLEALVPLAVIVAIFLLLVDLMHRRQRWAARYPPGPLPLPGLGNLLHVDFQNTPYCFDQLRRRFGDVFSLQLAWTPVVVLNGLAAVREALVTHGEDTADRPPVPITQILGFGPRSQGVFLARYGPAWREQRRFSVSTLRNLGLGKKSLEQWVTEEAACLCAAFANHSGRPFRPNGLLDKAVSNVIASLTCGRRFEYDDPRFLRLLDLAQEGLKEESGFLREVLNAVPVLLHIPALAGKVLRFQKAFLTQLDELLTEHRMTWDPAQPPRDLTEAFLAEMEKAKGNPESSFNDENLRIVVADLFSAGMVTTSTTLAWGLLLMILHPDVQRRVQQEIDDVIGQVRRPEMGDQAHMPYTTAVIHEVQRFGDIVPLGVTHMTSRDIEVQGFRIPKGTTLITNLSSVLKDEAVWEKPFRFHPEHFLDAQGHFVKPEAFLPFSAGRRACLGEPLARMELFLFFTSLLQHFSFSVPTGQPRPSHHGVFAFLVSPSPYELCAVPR
Progesterone receptor (Homo sapiens), sequence (P06401 whole entry, looked up): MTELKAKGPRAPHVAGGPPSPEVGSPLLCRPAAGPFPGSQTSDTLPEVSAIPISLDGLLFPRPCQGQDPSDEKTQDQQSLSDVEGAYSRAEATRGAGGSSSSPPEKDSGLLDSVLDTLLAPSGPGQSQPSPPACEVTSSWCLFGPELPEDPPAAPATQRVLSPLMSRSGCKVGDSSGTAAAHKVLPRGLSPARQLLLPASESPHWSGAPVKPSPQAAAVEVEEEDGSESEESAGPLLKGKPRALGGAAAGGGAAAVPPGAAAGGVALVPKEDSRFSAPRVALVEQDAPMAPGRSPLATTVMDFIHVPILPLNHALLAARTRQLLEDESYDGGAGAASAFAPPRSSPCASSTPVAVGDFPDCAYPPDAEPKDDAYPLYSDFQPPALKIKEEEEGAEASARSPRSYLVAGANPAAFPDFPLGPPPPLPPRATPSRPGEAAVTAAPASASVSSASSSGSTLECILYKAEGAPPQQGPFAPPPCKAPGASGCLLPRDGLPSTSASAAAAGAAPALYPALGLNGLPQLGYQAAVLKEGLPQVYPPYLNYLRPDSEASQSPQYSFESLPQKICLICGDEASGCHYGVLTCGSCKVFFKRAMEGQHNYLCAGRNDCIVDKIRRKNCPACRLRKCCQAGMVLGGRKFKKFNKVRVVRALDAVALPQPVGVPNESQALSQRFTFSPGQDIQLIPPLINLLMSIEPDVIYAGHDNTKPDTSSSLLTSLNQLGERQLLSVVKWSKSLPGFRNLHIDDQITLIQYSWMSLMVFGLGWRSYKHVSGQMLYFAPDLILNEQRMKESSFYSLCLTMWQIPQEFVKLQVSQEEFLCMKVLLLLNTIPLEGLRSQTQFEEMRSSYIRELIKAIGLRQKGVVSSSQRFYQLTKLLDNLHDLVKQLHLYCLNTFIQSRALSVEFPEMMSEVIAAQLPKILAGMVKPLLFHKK
Cytochrome P450 2C19 (Homo sapiens), sequence (P33261 whole entry, looked up): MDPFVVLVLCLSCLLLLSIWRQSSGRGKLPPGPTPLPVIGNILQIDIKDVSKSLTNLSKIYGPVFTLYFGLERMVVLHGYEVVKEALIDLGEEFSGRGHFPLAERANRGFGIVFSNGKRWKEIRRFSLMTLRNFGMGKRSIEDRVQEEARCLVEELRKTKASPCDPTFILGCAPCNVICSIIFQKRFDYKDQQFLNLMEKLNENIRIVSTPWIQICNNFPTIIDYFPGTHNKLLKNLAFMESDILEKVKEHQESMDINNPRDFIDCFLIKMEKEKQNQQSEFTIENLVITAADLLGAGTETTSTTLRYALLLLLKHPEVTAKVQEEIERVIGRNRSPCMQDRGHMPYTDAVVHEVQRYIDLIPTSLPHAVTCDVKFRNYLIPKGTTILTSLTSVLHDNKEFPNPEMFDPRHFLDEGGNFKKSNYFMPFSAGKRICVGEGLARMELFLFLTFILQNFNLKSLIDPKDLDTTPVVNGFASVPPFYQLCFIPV
Nuclear receptor subfamily 1 group I member 2 (Homo sapiens), sequence (O75469 whole entry, looked up): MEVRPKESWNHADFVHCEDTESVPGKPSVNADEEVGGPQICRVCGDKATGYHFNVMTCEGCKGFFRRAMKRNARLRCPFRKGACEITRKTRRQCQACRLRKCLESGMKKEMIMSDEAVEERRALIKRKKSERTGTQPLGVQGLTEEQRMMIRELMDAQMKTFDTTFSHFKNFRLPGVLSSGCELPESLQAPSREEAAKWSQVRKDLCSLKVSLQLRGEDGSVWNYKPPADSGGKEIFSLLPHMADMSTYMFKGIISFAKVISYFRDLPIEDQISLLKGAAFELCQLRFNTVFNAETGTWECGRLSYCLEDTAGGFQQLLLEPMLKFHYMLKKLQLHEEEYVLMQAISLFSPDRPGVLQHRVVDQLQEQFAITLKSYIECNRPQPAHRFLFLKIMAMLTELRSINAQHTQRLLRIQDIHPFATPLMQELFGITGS
Nuclear receptor subfamily 1 group I member 2 (Rattus norvegicus), sequence (Q9R1A7 whole entry, looked up): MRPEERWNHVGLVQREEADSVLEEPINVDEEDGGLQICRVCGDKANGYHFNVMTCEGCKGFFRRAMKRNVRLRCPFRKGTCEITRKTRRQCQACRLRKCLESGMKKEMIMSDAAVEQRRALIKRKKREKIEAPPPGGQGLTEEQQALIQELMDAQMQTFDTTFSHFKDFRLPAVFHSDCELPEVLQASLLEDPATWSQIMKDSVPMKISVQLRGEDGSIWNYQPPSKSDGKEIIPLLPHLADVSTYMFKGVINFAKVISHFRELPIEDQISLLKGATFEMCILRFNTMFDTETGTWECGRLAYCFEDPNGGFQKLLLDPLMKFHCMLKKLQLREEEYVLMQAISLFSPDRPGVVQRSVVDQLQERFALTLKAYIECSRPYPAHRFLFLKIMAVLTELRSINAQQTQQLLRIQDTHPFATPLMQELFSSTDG
Thyrotropin-releasing hormone receptor (Homo sapiens), sequence (P34981 whole entry, looked up): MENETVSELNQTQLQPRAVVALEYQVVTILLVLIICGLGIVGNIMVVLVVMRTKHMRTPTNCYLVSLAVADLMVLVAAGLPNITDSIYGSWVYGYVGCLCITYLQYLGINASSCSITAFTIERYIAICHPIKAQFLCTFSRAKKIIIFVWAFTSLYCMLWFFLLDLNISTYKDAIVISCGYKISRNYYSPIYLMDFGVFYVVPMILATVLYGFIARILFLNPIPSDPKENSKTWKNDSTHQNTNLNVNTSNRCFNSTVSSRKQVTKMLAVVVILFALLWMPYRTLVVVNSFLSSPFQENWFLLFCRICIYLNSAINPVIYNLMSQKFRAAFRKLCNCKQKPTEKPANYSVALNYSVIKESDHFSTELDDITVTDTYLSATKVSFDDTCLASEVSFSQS

Row | SMILES | Potency [1] | Potency [2] | Potency [3] | Potency [4] | Potency [5] | Potency [6] | Potency [7] | Potency [8] | Potency [9] | Potency [10] | Potency [11] | Potency [12] | outcome [13] | Potency [14] | Potency [15] | Potency [16] | Potency [17] | max activation [18] | Potency [19] | Potency [20]
1 | Cc1c(O)cccc1C(=O)N[C@@H](CSc1ccccc1)[C@H](O)CN1C[C@H]2CCCC[C@H]2C[C@H]1C(=O)NC(C)(C)C | 29.8 µM (active) and 11.9 µM (active) | 13.3 µM (active) and 21.1 µM (active) | 29.8 µM (active) | 26.6 µM (active) | 16.8 µM (active) and 13.3 µM (active) | 66.8 µM (active) | 5.95 µM (active) and 10.6 µM (active) | 11.9 µM (active) and 13.3 µM (active) | 8.71 µM (active) and 15.5 µM (active) | 9.77 µM (active) | – | – | – | – | – | – | – | – | – | –
2 | O=C1CC2(CCCC2)CC(=O)N1CCCCN1CCN(c2ncccn2)CC1 | inactive | inactive | inactive | 5.45 µM (active) and inactive | inactive | inactive | 54.5 µM (active) and inactive | inactive | – | – | inactive | inactive | inactive | inactive | inactive | inactive | – | – | – | –
3 | COC(=O)[C@H]1[C@H]2C[C@@H]3c4[nH]c5cc(OC)ccc5c4CCN3C[C@H]2C[C@@H](OC(=O)c2cc(OC)c(OC)c(OC)c2)[C@@H]1OC | inactive | inactive | inactive | inactive | 39.7 µM (active) and inactive | inactive | 30.6 µM (active) and 39.7 µM (active) and inactive | 44.5 µM (active) and inactive | 28.2 µM (active) and 9.19 µM (active) | 41.1 µM (active) and inactive | inactive | inactive | – | – | – | inactive | – | – | – | –
4 | C=CC(=O)OCCCCCCOC(=O)C=C | inactive | inactive | inactive | inactive | inactive | inactive | 43.8 µM (active) and 43.3 µM (active) | inactive | inactive | 39.9 µM (active) | inactive | inactive | inactive | inactive | inactive | – | inactive | – | – | –
5 | OCC(CO)N[C@H]1C[C@](O)(CO)[C@@H](O)[C@H](O)[C@H]1O | inactive | inactive | – | inactive | inactive | inactive | inactive | inactive | inactive | inactive | inactive | inactive | inactive | inactive | inactive | inactive | inactive | -3.54% (inactive) | inactive | –
6 | CCCCC(CC)COC(=O)CC(C(=O)OCC(CC)CCCC)S(=O)(=O)O (stereo not drawn) | inactive | – | – | 29.5 µM (active) | 70.8 µM (active) and 61.1 µM (active) | inactive | 52.4 µM (active) | – | inactive and 17.8 µM (active) | – | – | inactive | inactive | inactive | inactive | – | 5.88 µM (active) and 3.06 µM (active) | – | – | inactive
7 | O=C(OCc1ccccc1)c1ccc(O)cc1 | inactive | 34.4 µM (active) and 26.6 µM (active) | – | inactive | inactive | inactive | inactive | inactive | – | – | inactive | inactive | inactive | inactive | inactive | inactive | inactive | 0.826% (inactive) | inactive | –
8 | c1ccc2cc3c(ccc4ccccc43)cc2c1 | inactive | – | inactive | inactive | inactive | inactive | inactive | inactive | 35.7 µM (active) | 50.2 µM (active) | inactive | inactive | – | – | – | – | 27.4 µM (active) and 10.9 µM (active) | – | – | inactive
9 | CC[C@H]1CN2CCc3cc(OC)c(OC)cc3[C@@H]2C[C@@H]1C[C@H]1NCCc2cc(OC)c(OC)cc21 | 38.7 µM (active) | 772 nM (active) | inactive | inactive | 24.4 nM (active) and 10.6 nM (active) | inactive | 27.4 nM (active) and 13.3 nM (active) | 48.7 nM (active) and 16.8 nM (active) | 40.1 µM (active) | – | inactive | inactive | inactive | – | – | – | 19.4 nM (active) and 8.4 nM (active) | -15.9% (inactive) | inactive | –
10 | Cc1cc(C(C)(C)C)c(O)c(C(C)(C)C)c1 | inactive | inactive | inactive | inactive | inactive | inactive | inactive | inactive | inactive | – | inactive | inactive | inactive | inactive | inactive | inactive | inactive | – | – | –
11 | Clc1ccc2c(c1)C(N1CCNCC1)=Nc1ccccc1O2 | inactive | 5.45 µM (active) and inactive | inactive | inactive | 29.8 µM (active) | inactive | inactive | inactive | 3.99 µM (active) and 3.09 µM (active) | 63.3 µM (active) and inactive | inactive | inactive | inactive | inactive | inactive | inactive | inactive | – | – | –
12 | CCCCN(CCO)CCCC | inactive | inactive | inactive | inactive | inactive | inactive | inactive | inactive | 36.4 µM (active) | – | inactive | inactive | – | inactive | inactive | inactive | – | – | – | –
13 | C=CC(=O)OCCCCCCCC | inactive | inactive | inactive | inactive | inactive | inactive | inactive | inactive | inactive | inactive | inactive | inactive | – | – | – | inactive | inactive | – | – | –
